Results as given in PubChem BioAssay (EPA / NIEHS).
Several values for one entry are separate records, joined by “and”; a condition that tells them apart may be missing. Equal entries are not always repeated. Inconclusive results are not listed. Activity calls are given as the source filed them. Rule for the calls, unless noted: active = hit-call score of the fitted dose curve at least 0.9, where 1 is the maximum; inconclusive = response in the unintended direction; inactive = score below 0.9.

Tests used:
[1] = molecular target: Cellular tumor antigen p53 (Homo sapiens) (UniProt P04637); test: TOX21_p53_BLA_p3_ratio: Tox21 HCT-116 p53 Agonism Beta-lactamase Assay, Ratio, Phase 3 (AID 2283596)
Method in brief: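 HCT116 p53-bla cells (4000/well) given compound in DMSO (217-fold dilution) after 5 h, incubated 16 h at 37C. CCF4-AM substrate 2 h at room temperature; 460/530 nm emission ratio, gain fitted against DMSO.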

[2] = TOX21_p53_BLA_p4_viability: Viability Assessment in the Tox21 HCT-116 p53 Agonism Beta-lactamase Assay, Phase 4 (AID 2283597);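 note: hits lower the luminescence signal meaning cytotoxicity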
Method in brief: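 Following a 16 h exposure at 37C, the treated HCT116 wells were first read for the FRET ratio. They were then lysed with CellTiter-Glo, and ATP luminescence was recorded after 30 min at room temperature.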

[3] = molecular target: Cellular tumor antigen p53 (Homo sapiens) (UniProt P04637); test: TOX21_p53_BLA_p5_ratio: Tox21 HCT-116 p53 Agonism Beta-lactamase Assay, Ratio, Phase 5 (AID 2283599)
Method in brief: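 HCT-116 cells carrying a p53-inducible beta-lactamase reporter were seeded at 4000 cells/well and dosed after 5 h with compound in DMSO (217-fold dilution). After 16 h at 37C, CCF4-AM substrate was added for 2 h, and the 460/530 nm emission ratio was scored as gain-of-signal versus DMSO.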

[4] = molecular target: Cellular tumor antigen p53 (Homo sapiens) (UniProt P04637); test: TOX21_p53_BLA_p4_ratio: Tox21 HCT-116 p53 Agonism Beta-lactamase Assay, Ratio, Phase 4 (AID 2283601)
Method in brief: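 HCT116 cells carrying an inducible beta-lactamase reporter were plated at 4000 cells/well, rested 5 h, then exposed to compounds in DMSO (217-fold dilution) for 16 h at 37C. CCF4-AM substrate was loaded 2 h at room temperature; 460/530 nm emission ratio scored gain-of-signal versus DMSO.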

[5] = Tanguay_ZF_120hpf_MORT_legacy: (Legacy) Oregon State University Tanguay Lab 120 Hour Post-fertilization zebrafish Assay for Mortality (AID 2283633)
Method in brief: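 Static waterborne exposure from 6 to 120 hpf at 28C of single dechorionated wild-type (5D) embryos per well, 0.64% DMSO final. Death recorded present/absent by brightfield at 24 and 120 hpf.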

[6] = Tanguay_ZF_120hpf_YSE_legacy: (Legacy) Oregon State University Tanguay Lab 120 Hour Post-fertilization zebrafish Assay for Yolk Sac Edema (AID 2283634)
Method in brief: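 Presence or absence of yolk sac edema was recorded at 120 hpf in surviving larvae. These were wild-type Tropical 5D embryos, chorion removed at 4 hpf, held in static exposure at 28C from 6 hpf with 0.64% DMSO vehicle.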

[7] = Tanguay_ZF_120hpf_AXIS_legacy: (Legacy) Oregon State University Tanguay Lab 120 Hour Post-fertilization zebrafish Assay for Body Axis Malformation (AID 2283635)
Method in brief: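 Binary scoring of axis defects at 120 hpf under brightfield, fitted positive versus DMSO. Tropical 5D embryos, chorion removed by pronase at 4 hpf, were singly exposed in sealed, dark plates at 28C from 6 hpf; DMSO 0.64% final.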

[8] = Tanguay_ZF_120hpf_EYE_legacy: (Legacy) Oregon State University Tanguay Lab 120 Hour Post-fertilization zebrafish Assay for Eye Malformation (AID 2283636);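 note: binary presence or absence of eye malformation scored by brightfield in 120 hpf larvae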
Method in brief: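 Dechorionated wild-type Tropical 5D zebrafish embryos were exposed statically from 6 hpf, one per well, to 120 hpf at 28C in sealed, foil-covered plates with 0.64% DMSO. Eye malformation was scored present/absent by brightfield microscopy against DMSO controls.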

[9] = Tanguay_ZF_120hpf_SNOU_legacy: (Legacy) Oregon State University Tanguay Lab 120 Hour Post-fertilization zebrafish Assay for Snout Malformation (AID 2283637)
Method in brief: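 Tropical 5D wild-type zebrafish embryos, dechorionated with pronase at 4 hpf, were exposed singly from 6 hpf to 120 hpf statically at 28C in 0.64% DMSO. Snout malformation was scored present/absent by brightfield microscopy, fitted against DMSO.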

[10] = Tanguay_ZF_120hpf_JAW_legacy: (Legacy) Oregon State University Tanguay Lab 120 Hour Post-fertilization zebrafish Assay for Jaw Malformation (AID 2283638)
Method in brief: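 Binary jaw-malformation call at 120 hpf by brightfield microscopy. Embryos (Tropical 5D strain, chorion removed at 4 hpf) were dosed statically at 6 hpf, one per well, at 28C with 0.64% DMSO. Embryos that died were not scored.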

[11] = Tanguay_ZF_120hpf_OTIC_legacy: (Legacy) Oregon State University Tanguay Lab 120 Hour Post-fertilization zebrafish Assay for Otic Vesicle Malformation (AID 2283639)
Method in brief: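 Tropical 5D wild-type zebrafish embryos statically exposed in 0.64% DMSO at 28C until 120 hpf; 5uM trimethyltin chloride as positive control. Otic vesicle malformation scored present/absent by brightfield; dead embryos not scored; gain fitted versus DMSO.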

[12] = Tanguay_ZF_120hpf_PE_legacy: (Legacy) Oregon State University Tanguay Lab 120 Hour Post-fertilization zebrafish Assay for Pericardial Edema (AID 2283640)
Method in brief: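 Scoring was binary, by brightfield microscopy at 120 hpf, and skipped where mortality occurred. Wild-type embryos were kept under sealed, foil-covered static exposure at 28C in 0.64% (vol/vol) DMSO.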

[13] = Tanguay_ZF_120hpf_SOMI_legacy: (Legacy) Oregon State University Tanguay Lab 120 Hour Post-fertilization zebrafish Assay for Somite Malformation (AID 2283647)
Method in brief: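 Binary somite-defect scoring at 120 hpf, omitted for embryos that died, in wild-type (Tropical 5D) zebrafish with chorion removed by pronase at 4 hpf; static exposure began 6 hpf, single embryos per well, 28C, 0.64% DMSO; fitted positive versus DMSO.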

[14] = Tanguay_ZF_120hpf_PFIN_legacy: (Legacy) Oregon State University Tanguay Lab 120 Hour Post-fertilization zebrafish Assay for Pectoral Fin Malformation (AID 2283648);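 note: each larva judged yes or no for fin defect by brightfield with dead larvae skipped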
Method in brief: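 Tropical 5D wild-type embryos, dechorionated with pronase at 4 hpf, were placed singly in wells at 6 hpf and statically exposed until 120 hpf at 28C, sealed and dark, with 0.64% (vol/vol) final DMSO; pectoral fin malformation scored present/absent.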

[15] = Tanguay_ZF_120hpf_PIG_legacy: (Legacy) Oregon State University Tanguay Lab 120 Hour Post-fertilization zebrafish Assay for Pigmentation Malformation (AID 2283650)
Method in brief: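 Tropical 5D wild-type zebrafish embryos, dechorionated with pronase at 4 hpf, were exposed singly from 6 hpf to 120 hpf statically at 28C in sealed, dark plates with 0.64% DMSO; pigmentation scored present/absent by brightfield microscopy, fitted against DMSO.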

[16] = Tanguay_ZF_120hpf_CIRC_legacy: (Legacy) Oregon State University Tanguay Lab 120 Hour Post-fertilization zebrafish Assay for Circulatory Malformation (AID 2283651)
Method in brief: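 Dechorionated wild-type 5D zebrafish embryos, one per well, statically exposed from 6 to 120 hpf at 28C with 0.64% DMSO; circulatory malformation scored present/absent by brightfield microscopy at 120 hpf, dead embryos excluded.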

[17] = TOX21_p53_BLA_p5_viability: Viability Assessment in the Tox21 HCT-116 p53 Agonism Beta-lactamase Assay, Phase 5 (AID 2283600)
Method in brief: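 After the 460/530 nm beta-lactamase measurement, the wells received an ATP-detection luciferase reagent; signal was read 30 min later at RT. Compound treatment lasted 16 h on cells pre-incubated 5 h post-seeding.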

[18] = Tanguay_ZF_120hpf_CFIN_legacy: (Legacy) Oregon State University Tanguay Lab 120 Hour Post-fertilization zebrafish Assay for Caudal Fin Malformation (AID 2283649)
Method in brief: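 Binary brightfield scoring of caudal fin defects at 120 hpf after static, light-shielded exposure at 28C from 6 hpf. Tropical 5D embryos, chorion removed with pronase at 4 hpf, final DMSO 0.64%.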

[19] = read-out: kallikrein-3 (KLK3), KLK3 (gene 354); test: LTEA_HepaRG_KLK3: Life Technologies and Expression Analysis (LTEA) Assay for kallikrein-3 (KLK3) using HepaRG (AID 2283652; active = hit-call score of the fitted dose curve at least 0.9, where 1 is the maximum; inactive = score below 0.9); details: mRNA level, 48 h; actives raise or lower the signal
Method in brief: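 Differentiated human HepaRG cells in serum-free induction medium exposed 48 h in duplicate, eight-point half-log series from 100 uM in 0.5% DMSO. KLK3 mRNA by qRT-PCR, normalised to ACTB, GAPDH, POLR2A; bidirectional fit versus DMSO.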

[20] = read-out: solute carrier (SLC22A6), SLC22A6 (gene 9356); test: LTEA_HepaRG_SLC22A6: Life Technologies and Expression Analysis (LTEA) Assay for solute carrier (SLC22A6) using HepaRG (AID 2283653; active = hit-call score of the fitted dose curve at least 0.9, where 1 is the maximum; inactive = score below 0.9); details: mRNA level, 48 h; actives raise or lower the signal
Method in brief: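 SLC22A6 transcript was measured by TaqMan qRT-PCR, normalized to three housekeeping genes, after 48 h duplicate exposure of HepaRG cells (100 uM top, half-log steps, 0.5% DMSO); bidirectional fit against vehicle.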

Chain of Cellular tumor antigen p53 (Homo sapiens) (P04637 whole entry, looked up): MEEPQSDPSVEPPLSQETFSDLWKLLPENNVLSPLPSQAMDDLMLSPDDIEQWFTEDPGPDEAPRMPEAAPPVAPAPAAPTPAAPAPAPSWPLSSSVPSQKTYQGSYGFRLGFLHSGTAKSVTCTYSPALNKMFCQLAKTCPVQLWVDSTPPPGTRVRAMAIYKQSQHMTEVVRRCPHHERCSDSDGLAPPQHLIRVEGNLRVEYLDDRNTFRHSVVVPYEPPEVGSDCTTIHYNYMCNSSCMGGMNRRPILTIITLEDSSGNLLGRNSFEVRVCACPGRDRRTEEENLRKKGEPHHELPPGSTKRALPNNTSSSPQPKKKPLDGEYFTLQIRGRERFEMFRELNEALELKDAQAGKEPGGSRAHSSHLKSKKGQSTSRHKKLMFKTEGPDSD

O=c1[nH]c(=O)[nH]c(=O)[nH]1
outcome [1]: inactive | outcome [2]: inactive | outcome [3]: inactive | outcome [4]: inactive | outcome [5]: inactive | outcome [6]: inactive | outcome [7]: inactive | outcome [8]: inactive | outcome [9]: inactive | outcome [10]: inactive | outcome [11]: inactive | outcome [12]: inactive | outcome [13]: inactive | outcome [14]: inactive | outcome [15]: inactive | outcome [16]: inactive

O=C(NCO)NCO
outcome [1]: inactive | outcome [2]: inactive | outcome [17]: inactive | outcome [4]: inactive

CCC(C)(C)c1ccc(O)c(C(C)(C)CC)c1
AC50 [1]: 79.3 µM (active) and 85.5 µM (active) | AC50 [2]: 23 µM (active) and 53.5 µM (active) | AC50 [3]: 22.9 µM (active) and 70.8 µM (active) | AC50 [17]: 22.2 µM (active) and 45.7 µM (active) | AC50 [4]: 54.3 µM (active) | outcome [5]: inactive | outcome [6]: inactive | outcome [7]: inactive | outcome [8]: inactive | outcome [9]: inactive | outcome [10]: inactive | outcome [11]: inactive | outcome [12]: inactive | outcome [13]: inactive | outcome [18]: inactive | outcome [15]: inactive | outcome [16]: inactive

CC(=O)c1cc(C(C)(C)C)cc2c1CCC2(C)C
outcome [1]: inactive | outcome [3]: inactive | outcome [17]: inactive | outcome [4]: inactive

CN(C)N=O
outcome [1]: inactive | outcome [2]: inactive | outcome [3]: inactive | outcome [17]: inactive | outcome [4]: inactive | outcome [5]: inactive | outcome [6]: inactive | outcome [8]: inactive | outcome [9]: inactive | outcome [10]: inactive | outcome [11]: inactive | outcome [12]: inactive | outcome [13]: inactive | outcome [18]: inactive | outcome [16]: inactive

Nc1ccc(N=Nc2ccc(-c3ccc(N=Nc4c(S(=O)(=O)O)cc5cc(S(=O)(=O)O)c(N=Nc6ccccc6)c(O)c5c4N)cc3)cc2)c(N)c1
outcome [1]: inactive | outcome [2]: inactive | outcome [3]: inactive | outcome [4]: inactive

COP(=S)(OC)Oc1c(Cl)cc(C)cc1Cl
outcome [1]: inactive | outcome [2]: inactive | outcome [3]: inactive | outcome [4]: inactive

CCOP(=S)(OCC)Oc1nc(Cl)c(Cl)cc1Cl
outcome [1]: inactive | outcome [2]: inactive | outcome [3]: inactive | outcome [4]: inactive | outcome [5]: inactive | outcome [6]: inactive | outcome [7]: inactive | outcome [8]: inactive | outcome [9]: inactive | outcome [10]: inactive | outcome [11]: inactive | outcome [12]: inactive | outcome [13]: inactive | outcome [18]: inactive | outcome [15]: inactive | outcome [16]: inactive

Nc1ncc([N+](=O)[O-])s1
outcome [1]: inactive | outcome [3]: inactive | outcome [17]: inactive | outcome [4]: inactive

O=C(O)C(F)(F)C(F)(F)C(F)(F)C(F)(F)C(F)(F)C(F)(F)C(F)(F)C(F)(F)C(F)(F)C(F)(F)F
outcome [1]: inactive | outcome [3]: inactive | outcome [17]: inactive | outcome [4]: inactive | outcome [5]: inactive | outcome [6]: inactive | outcome [8]: inactive | outcome [9]: inactive | outcome [10]: inactive | outcome [11]: inactive | outcome [12]: inactive | outcome [13]: inactive | outcome [14]: inactive | outcome [18]: inactive | outcome [15]: inactive | outcome [16]: inactive | outcome [19]: inactive | outcome [20]: inactive
